From ChEMBL document CHEMBL1157539, “Thousands of chemical starting points for antimalarial lead identification” (Nature, 2010)

system: Plasmodium falciparum; assay: GSK_TCMDC: Inhibition of Plasmodium falciparum Dd2 in whole red blood cells, using parasite LDH activity as an index of growth. Test compounds present at 2uM; type: functional

| SMILES | Inhibition [%] |
| --- | --- |
| O=C(Nc1ccc(N2CCN(Cc3ccccc3Cl)CC2)cc1)c1ccc([N+](=O)[O-])o1 | 67 |
| CC(=NNC(S)=NC(c1ccccc1)c1ccccc1)c1ccccn1 | 97 |
| Cc1cc(C(=O)N[C@H]2CCN(Cc3ccc(OCCCN(C)C)cc3)C2)ccc1Br.O=C(O)C(F)(F)F | 62 |
| Cc1ccc(C)c2sc(N(CCCn3ccnc3)C(=O)C=Cc3cccs3)nc12.Cl | 93 |
| CCCCCc1cc(O)c2c(c1)OC(C)(C)C=C2C1=CCN(Cc2ccsc2)CC1 | 48 |
| CCOc1cc(C(=O)N[C@@H](Cc2ccccc2)[C@H](O)CNCc2cc(OC)cc(OC)c2)cc(N2CCCCS2(=O)=O)c1.Cl | 98 |
| Cc1nc2ccc(Nc3nccc(-c4c(-c5cccc(NC(=O)c6c(F)cccc6F)c5)nn5ccccc45)n3)cc2nc1C | 45 |
| O=[N+]([O-])c1cc(/C=N/Nc2nc3nonc3nc2Nc2ccc(F)cc2)c(Cl)cc1Cl | 13 |
| Cc1cccc2nc(-c3ccc(-c4cccc(CNCCNC(=O)c5ccnn5C)c4)cc3)[nH]c12.O=C(O)C(F)(F)F | 92 |
| CO/C(=C\C=C\c1cc2cc(Cl)c(Cl)cc2[nH]1)C(=O)Nc1ccc(NCCN(C)C)nc1.Cl | 56 |
| Cc1nc2nc(N)nc(N)c2c(C)c1Cc1ccc(O)cc1.Cl | 0 |
| Cc1ccc(NC(=O)c2ccc3ncccc3c2)cc1OC1CCN(C(C)C)C1.O=C(O)C(F)(F)F (stereo not given) | 37 |
| COc1c(C2CCN(CCCCNC(=O)c3ccc(-c4ccc(C(F)(F)F)cc4)c(C(=O)OC(C)C)c3)CC2)ccc2c1CCCC2 | 30 |
| CC(=O)Nc1nc(C(=O)Nc2cccc(-c3cccc(-c4nc5cc(F)ccc5[nH]4)c3)c2)cs1 | 100 |
| Cc1ccc2c(c1)C1(CC(=O)N(CCc3scnc3C)C1=O)C(=O)N2Cc1ccccc1 (stereo not given) | 73 |
| Cn1cncc1C(=O)Nc1cccc(-c2ccc(-c3nc4cc(F)ccc4[nH]3)cc2)c1 | 31 |
| CN(c1ncc(-c2cccc(CNCc3ccccc3O)c2)cn1)C1CCCCC1 | 71 |
| Cc1cccc2nc(-c3ccc(-c4ccc(CNCc5ccc(CN)cc5)cc4)cc3)[nH]c12.O=C(O)C(F)(F)F | 46 |
| Cc1cc(Nc2ccc(C(C)(C)C)cc2)c2[nH]ncc2n1.Cl | 63 |
| O=C(Nc1ccc(-c2ccccc2)s1)N[C@H]1CCN(Cc2ccc(OCCCN3CCCCC3)cc2)C1 | 40 |

| SMILES | Inhibition [%] |
| --- | --- |
| O=C(CCC1CCCC1)N(Cc1ccc(-c2ccc(CNCCc3ccccn3)cc2)cc1)CC1CCCCN1.O=C(O)C(F)(F)F (stereo not given) | 69 |
| CCN1CCC(N(Cc2ccc(-c3ccc(C(F)(F)F)cc3)cc2)C(=O)CCCCn2c(CCc3cccc(F)c3F)nc(=O)c3ccccc32)CC1 | 77 |
| Cc1ccc(Nc2ccnc3ccc(C(F)(F)F)cc23)cc1O.O=C(O)C(F)(F)F | 69 |
| Cc1nc(C)c(-c2ccc(Cl)cc2Cl)c(O)c1Br | 57 |
| COc1cc(OC)c(NC(=O)C2c3ccccc3C(=O)N(CC(C)C)C2c2cccs2)cc1Cl (stereo not given) | 100 |
| O=C(Nc1ccc(Br)cc1)c1cc(Br)ccc1NS(=O)(=O)c1ccc(C(F)(F)F)cc1 | 56 |
| COc1ccc(NC(=O)c2cn(-c3ccc(C(C)(C)C)cc3)nc2C)cc1N1CCN(C)CC1 | 71 |
| N#Cc1ccc(N2CCN(Cc3cccc(-c4ccc(-c5nc6cc(C(F)(F)F)ccc6[nH]5)cc4)c3)CC2)nc1.O=C(O)C(F)(F)F | 81 |
| COc1ccccc1CN1CCC(CNC(=O)c2cc(-c3cccc(C(F)(F)F)c3)cs2)C1.O=C(O)C(F)(F)F (stereo not given) | 1 |
| COc1ccc(Nc2nc(N/N=C/c3ccc(O)cc3)nc(Nc3ccc([N+](=O)[O-])cc3)n2)cc1 | 16 |
| Cc1nc2ccccc2c(=O)n1/N=C/c1ccccc1[N+](=O)[O-] | 26 |
| COC(=O)c1ccc2nc(-c3ccc(C(=O)NCc4ccc(Cl)c(Cl)c4)cc3)[nH]c2c1 | 3 |
| CC(C)COc1ccc(Cl)cc1Cc1ccc(-c2nc3ccc(F)cc3[nH]2)o1 | 49 |
| CC(=O)c1ccccc1OCCSc1nnc(Cc2cccs2)n1C1CCCCC1 | 1 |
| CCc1nc2nc(C)cc(Nc3ccc4c(c3)OCCO4)n2n1 | 55 |
| Cl.O=C(NCCCCN1CCC(c2ccc3c(c2O)CCCC3)CC1)c1ccc(NC(=O)c2ccc(Cl)cc2)cc1 | 100 |
| O=C(/C=C/c1ccc(Cl)c(Cl)c1)NCCCCCN1CCC(C(=O)Nc2ccc(Cl)cc2)CC1 | 0 |
| CCc1c[nH]c2c(N3CCCC3=O)cc(C(=O)N[C@@H](Cc3ccccc3)[C@H](O)CNC(C)(C)c3cccc(OC)c3)cc12 | 98 |
| COc1ccc(-c2ccc(NC(=O)c3ccc(C#N)cc3)cc2)cc1CN1CCN(C)CC1.O=C(O)C(F)(F)F | 49 |
| COc1cc(CN/C(=N/c2ccc(-c3ccccc3)cc2)Nc2ccc(C#N)cc2O)cc(OC)c1 | 64 |
